Among the data in PubChem BioAssay AID743343 (Broad Institute, 2014) are outcome values, retold here.

This test relates to Drosophila melanogaster bursicon receptor LGR2 (rickets). The test is described as follows: LGR2 antagonists, dose response, cell-based, HEK293, CRE-luciferase reporter, cherry pick, set 2 (AID 743343). On the technique in general: A reporter such as luciferase makes a cellular process visible.

Structures are written as SMILES. Measured potencies and affinities stand elsewhere. Active and inactive are the calls of the source. How the calls were made is not given here.

For `O=C(CN1CCOc2ccccc21)NCc1ccc(F)cc1`, the molecule was classed as inactive.

For `CN(c1ccccc1)S(=O)(=O)c1cccc(NC(=O)c2cc(=O)c3ccccc3o2)c1`, the outcome was inactive.

On to `CCCCC(=O)N(C)c1c(C)nc2ccc(C(=O)N3CCCCC3)cn12`, for which the molecule was classed as inactive.

For the molecule `COc1cc(NC2CCCCC2O)c2nc(-c3ccc(Cl)cc3)ccc2c1` (stereo unspecified), the molecule was classed as inactive.

As for `CC(C)N(C(=O)COC(=O)c1ccccc1C(=O)c1ccc(Cl)c([N+](=O)[O-])c1)C(C)C`, the call was inactive.

With `COC(=O)c1ccc(Nc2cc(C)nc3ccc(C)cc23)cc1`, the result was inactive.

With `Cc1ccc2nc(-c3ccc(NC(=O)c4cccnc4)cc3)oc2c1`, the result was inactive.

`C[C@H](CO)N1C[C@H](C)[C@H](CN(C)Cc2ccccc2)Oc2c(NS(=O)(=O)c3cn(C)cn3)cccc2C1=O`: the result was inactive.

With `CC1CCN(C(=O)c2ccc(S(=O)(=O)Cc3cc(F)ccc3F)c([N+](=O)[O-])c2)CC1`, the call was inactive.

Regarding `Cc1ccc(NC(=O)c2ncn(CC(=O)N3CCN(c4ccccn4)CC3)n2)cc1C`, the call was inactive.

For `Cc1cc(Cl)ccc1OCCCC(=O)Nc1cc(S(=O)(=O)N2CCOCC2)ccc1N1CCOCC1`, the result was inactive.

On to `O=C(Nc1ccc(N2CCOCC2)c(S(=O)(=O)Nc2ccccc2Cl)c1)c1ccc(F)cc1`, for which the call was inactive.

For the molecule `COc1cccc(C#Cc2ccc([C@@H]3[C@@H](CO)N(C(=O)C4CCC4)[C@H]3C#N)cc2)c1`, the molecule was classed as inactive.

As to `O=C(NCc1ccco1)c1cc(NS(=O)(=O)c2cccc([N+](=O)[O-])c2)ccc1O`, the result was inactive.

Take `O=C(O)CSc1cc(NS(=O)(=O)c2cccc([N+](=O)[O-])c2)c2ccccc2c1O`: the outcome was inactive.

`O=C(c1ccc2c(c1)OCCO2)C1CCN(S(=O)(=O)c2ccc(F)cc2)CC1`: the molecule was called inactive.

Take `COc1ccc(S(=O)(=O)N2CCN(C(=O)c3ccc(C)o3)CC2)cc1`: the molecule was called inactive.

With `CCc1nnc(NC(=O)CSc2nnc3ncccn23)s1`, the outcome was inactive.

Turning to `c1ccc(COc2cccc(-c3cc4nc(NCCCn5ccnc5)ccn4n3)c2)cc1`, the molecule was classed as inactive.

With `COCC#Cc1ccc2c(c1)O[C@H](CN(C)S(=O)(=O)c1cccc(F)c1)[C@@H](C)CN([C@H](C)CO)S2(=O)=O`, the molecule was called inactive.

As for `C[C@@H]1CN([C@H](C)CO)C(=O)Cc2cc(NC(=O)CCC(F)(F)F)ccc2O[C@@H]1CN(C)CC1CCCCC1`, the result was inactive.

In the case of `CCCCN(Cc1ccccc1)S(=O)(=O)c1cc2c(cc1Br)CC(C)N2C(C)=O` (stereo unspecified), the call was inactive.

As for `Cc1ccc2nc(NC(=O)CCCC(=O)O)sc2c1`, the outcome was inactive.

For `CCC(=O)N(C)C[C@H]1Oc2cc(C#CCC(C)C)ccc2S(=O)(=O)N([C@H](C)CO)C[C@@H]1C`, the call was inactive.

Consider `COc1cccc(C(=O)Nc2ccc3c(c2)OC[C@@H](C)N(CC2CC2)C[C@H](C)[C@H](OC)CN(C)C3=O)c1`, for which the molecule was called inactive.

Regarding `CC1(c2ccccc2Cl)NC(=O)N(CC(=O)N2CCc3ccccc32)C1=O` (stereo unspecified), the result was inactive.

As for `COc1ccc(S(=O)(=O)N2CCOCC2)cc1NC(=O)COc1ccc(C)cc1`, the outcome was inactive.

As for `O=C(NCc1ccc(F)cc1)c1cc(C2CCCCN2S(=O)(=O)c2cccs2)on1` (stereo unspecified), the result was inactive.

Take `Cc1cccn2c(CNCC3(c4ccccc4)CCCC3)c(C(=O)N3CCOCC3)nc12`: the call was inactive.

As to `CC(=O)N1CCc2cc(S(=O)(=O)C(C)CC(=O)NCc3ccco3)ccc21` (stereo unspecified), the outcome was inactive.

`Cn1c(=O)c2cc(NC(=O)NCc3ccccc3)ccc2n1C/C=C/c1ccccc1`: the outcome was inactive.

On to `C[C@@H]1CN([C@@H](C)CO)S(=O)(=O)c2ccc(C3=CCCC3)cc2O[C@H]1CN(C)C(=O)c1ccccc1`, for which the outcome was inactive.

Consider `Cn1nnnc1SCC(=O)N1CCN(C(=O)c2ccco2)CC1`, for which the result was inactive.

Regarding `Cc1ccnc(N2C(=O)c3ccccc3C2Nc2ccc3c(c2)OCCO3)c1` (stereo unspecified), the call was inactive.

Turning to `O=C(Nc1cc(S(=O)(=O)Nc2ccccc2Cl)ccc1O)c1ccc(F)cc1F`, the molecule was classed as inactive.

In the case of `CC(C)c1ccc(NC(=O)N2CCN(S(=O)(=O)c3ccccc3)CC2)cc1`, the outcome was inactive.

In the case of `COc1ccc(-c2noc(CCC(=O)N3CCN(c4ccc(Cl)cc4)CC3)n2)cc1`, the result was inactive.

As for `COc1ccc(NC(=O)Nc2ccc3c(c2)CC(=O)N([C@@H](C)CO)C[C@@H](C)[C@H](CN(C)Cc2ccncc2)O3)cc1`, the outcome was inactive.

For the molecule `C[C@H](CO)N1C[C@H](C)[C@@H](CN(C)CC2CCOCC2)Oc2ncc(Br)cc2C1=O`, the outcome was inactive.

For `O=[N+]([O-])c1cc(S(=O)(=O)N2CCCCCC2)ccc1Cl`, the call was inactive.

As to `CO[C@H]1CN(C)C(=O)c2ccc(NC(=O)C3CC3)cc2OC[C@@H](C)N(C(=O)Cc2ccccn2)C[C@H]1C`, the molecule was called inactive.
